Source: PubChem (several laboratories)
AddAB inh = less growth of phage-infected E. coli with AddAB | inhibition, % at 11.9 µM | 330,000 compounds, 0.29% hits | E. coli expressing H. pylori AddAB, absorbance growth; in the data active = inhibition above about 12%
phage Ecoli inh = E. coli growth loss with phage present. growth absorbance. AID 651602. inhibition, % at 11.9 µM. 360,000 compounds, 0.26% hits; in the data active = inhibition above about 11%
E coli growth-1 = inhibitors of Escherichia coli growth; OD600, 23 h; hits give low values; OD600 absorbance (concentration not given with the values); 330,000 compounds, 0.21% hits;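 active = OD600 absorbance below the run mean of sample wells minus 3.6 SD, in any replicate, cut at about 0.56 in these data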
Tat transport = inhibitors of E. coli Tat protein transport; inhibition, % at 10 µM; E. coli MC4100 TorA-mCherry Tat export, fluorescence; 340,000 compounds, 0.036% hits; AID 488895;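 active = mean replicate inhibition at least 50% and at least half of replicates individually reaching 50%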;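 also: exported cargo escapes ClpAP degradation while cytoplasmic cargo is degraded and loses fluorescence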
E coli growth-2 = bacterial growth inhibition, counter-screen for AddAB inhibitors; inhibition, % at 11.9 µM; 330,000 compounds, 0.27% hits; E. coli V3065 growth, OD600 absorbance, 18 h;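 active = inhibition above the campaign's mean inhibition across all tested compounds plus 3 SD, cut at about 9.9% in these data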;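 also: uninfected addAB+ strain grown without phage in ampicillin broth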
Hits are given with their value; i = inactive; nt = not tested or not shown. A selection: hits, their analogues and other compounds. The true share with any hit is near 0.51%.

SMILES	AddAB inh	phage Ecoli inh	E coli growth-1	Tat transport	E coli growth-2
COc1ccc(C(=O)N/N=C(\C)c2ccccn2)cc1OC	i	i	nt	i	i
CC(C)S(=O)(=O)c1csc(NC(=O)Nc2ccc(Cl)cc2)c1	i	i	0.474	i	i
NC(=NOC(=O)c1ccc(Cl)cc1)c1ncc([N+](=O)[O-])s1	nt	nt	0.46	nt	nt
Cc1cc(C)cc(NC(=O)Cn2cc3c(n2)CCCCC3)c1	i	nt	i	nt	i
O=C(O)Cn1cc(F)c(=O)[nH]c1=O	i	nt	i	nt	i
O=C(Nc1ncc([N+](=O)[O-])s1)C1CC(=O)N(c2ccc(F)cc2)C1 (centres undefined)	i	i	i	i	i
C=CCC(CC(=O)NCCO)C(=O)NC(C)COC(=O)C(CC=C)CC(=O)OC(C)(C)C (centres undefined)	nt	nt	i	nt	nt
O=C(NCc1nc2ccccc2[nH]1)c1cccc(S(=O)(=O)N2CCCC2)c1	i	i	i	i	10.1
NC(=O)NN=Cc1ccc(-c2ccc([N+](=O)[O-])cc2)o1	nt	nt	i	nt	nt
Cc1nc2ccccc2cc1C(=O)NN=Cc1ccco1	nt	nt	i	nt	nt
CN(C)c1ccc(C=c2c3ccccc3n3c2cc(-c2ccccc2)[n+]3C)cc1	nt	10.9	nt	i	nt
O=C1C=C(NCc2ccccc2)c2ccccc2C1=O	nt	i	0.47	i	nt
CC[C@H]1OC(=O)[C@H](C)[C@@H](O[C@H]2C[C@@](C)(OC)[C@@H](O)[C@H](C)O2)[C@H](C)[C@@H](O[C@@H]2O[C@H](C)C[C@H](N(C)C)[C@H]2O)[C@](C)(O)C[C@@H](C)C(=NOCOCCOC)[C@H](C)[C@@H](O)[C@]1(C)O	i	i	nt	i	11
c1ccc(CNc2nc(NCc3ccccc3)c3ccccc3n2)cc1	i	nt	0.44	i	i
CC1CN=C(Nc2ccccc2)N1CCc1ccccc1 (centres undefined)	nt	nt	i	nt	nt
Clc1ccc2c(c1)c1ccccc1n2CN1CCOCC1	i	i	0.515	i	i
Cc1cc(C=Nn2c(COc3ccccc3)nc3ccccc3c2=O)c(O)c([N+](=O)[O-])c1	nt	nt	i	nt	nt
CS(=O)(=O)c1ccc(C(O)C(CO)NC(=O)C(Cl)Cl)cc1 (centres undefined)	nt	nt	0.38	nt	nt
COc1ccc(C(=O)NC(=S)NNC(=O)c2cnccn2)cc1	i	i	0.43	i	i
Cc1nn(-c2ccccc2)c(Cl)c1C=NNS(=O)(=O)c1ccc(Br)cc1	nt	nt	i	nt	nt
Cc1cccc(N2C(=O)CS/C2=N\NC(=O)c2ccc(Br)cc2)c1C	i	i	nt	i	13
C#CCOCCOCCOCCNc1nc(N2CCN(C(=O)C(CCC(=O)O)n3cc(C(N)CO)nn3)CC2)nc(N2CCN(C(=O)C(CCC(=O)O)n3cc(C(N)CC(C)C)nn3)CC2)n1 (centres undefined)	nt	nt	i	nt	nt
Cc1cc(/C=C2\Sc3ccccc3N2C)cc(C)[n+]1CC1CCCO1 (centres undefined)	nt	i	0.46	i	nt
O=C1C(=O)c2cccnc2-c2ncccc21	nt	100.8	nt	nt	nt
COc1ccccc1C(=O)Nc1ccc(S(=O)(=O)Nc2nccs2)cc1	i	i	i	i	i
SMILES	AddAB inh	phage Ecoli inh	E coli growth-1	Tat transport	E coli growth-2
CC1CCN(C(=O)c2ccc(S(=O)(=O)N3CCCCCC3)cc2)CC1	i	i	i	i	i
CN1C(=O)C(CC(=O)Nc2ccccc2)SC1=Nc1nccs1 (centres undefined)	nt	nt	i	nt	nt
c1ccc(CCNc2ccnc3cc4ccccc4cc23)cc1	nt	i	0.497	i	nt
COc1nccnc1NS(=O)(=O)c1ccc(N=Cc2c(C)[nH]n(-c3ccc(Cl)cc3)c2=O)cc1	i	i	i	nt	i
CC(=O)c1ccc(NC(=S)Nc2ccc(Br)c(Cl)c2)cc1	i	i	0.505	i	i
Nc1nc(=S)c2[nH]c(=S)[nH]c2[nH]1	nt	i	i	i	nt
Clc1ccc2c(c1)c1cc(Cl)ccc1n2CN1CCOCC1	i	i	0.0885	i	i
C=CCOC(=O)C1=CC(c2csc3ccccc23)CC(OCc2ccc(CO)cc2)O1 (centres undefined)	nt	nt	i	nt	nt
O=C(NN=Cc1cccc(O)c1)NC1CCCCC1	nt	nt	i	nt	nt
CC(C)(C)C(=O)Nc1ccc(Sc2ccc([N+](=O)[O-])cc2)cc1	i	i	i	i	i
N#Cc1c(NC(=O)c2ccccc2)sc2c1CCC2	i	i	i	i	i
S=C(NCCc1ccccc1)NC1CCCCCC1	i	i	i	i	i
COc1ccc(C(=O)NNC(=O)c2ccc3ccccc3c2O)cc1	i	i	i	i	i
